Measured values from PubChem BioAssay AID492996 (Johns Hopkins Ion Channel Center, 2010).
Potency and affinity values are given separately. Calls of active or inactive are those of the source.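 How the source made its calls: active means peak inhibition of the TRPC4 channel signal over 30% at some dose, with a fitted dose response curve; inactive means no inhibition or no dose response curve.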

Target: Short transient receptor potential channel 4 (Mus musculus) (UniProt Q9QUQ5)
Assay: TRPC4 inhibition under acetylcholine activation, SAR follow-up, cell-based, acetylcholine stimulus, HEK293 TRPC4, Fluo-4 (AID 492996)

Sequence of Short transient receptor potential channel 4 (Mus musculus) (Q9QUQ5 whole entry, looked up): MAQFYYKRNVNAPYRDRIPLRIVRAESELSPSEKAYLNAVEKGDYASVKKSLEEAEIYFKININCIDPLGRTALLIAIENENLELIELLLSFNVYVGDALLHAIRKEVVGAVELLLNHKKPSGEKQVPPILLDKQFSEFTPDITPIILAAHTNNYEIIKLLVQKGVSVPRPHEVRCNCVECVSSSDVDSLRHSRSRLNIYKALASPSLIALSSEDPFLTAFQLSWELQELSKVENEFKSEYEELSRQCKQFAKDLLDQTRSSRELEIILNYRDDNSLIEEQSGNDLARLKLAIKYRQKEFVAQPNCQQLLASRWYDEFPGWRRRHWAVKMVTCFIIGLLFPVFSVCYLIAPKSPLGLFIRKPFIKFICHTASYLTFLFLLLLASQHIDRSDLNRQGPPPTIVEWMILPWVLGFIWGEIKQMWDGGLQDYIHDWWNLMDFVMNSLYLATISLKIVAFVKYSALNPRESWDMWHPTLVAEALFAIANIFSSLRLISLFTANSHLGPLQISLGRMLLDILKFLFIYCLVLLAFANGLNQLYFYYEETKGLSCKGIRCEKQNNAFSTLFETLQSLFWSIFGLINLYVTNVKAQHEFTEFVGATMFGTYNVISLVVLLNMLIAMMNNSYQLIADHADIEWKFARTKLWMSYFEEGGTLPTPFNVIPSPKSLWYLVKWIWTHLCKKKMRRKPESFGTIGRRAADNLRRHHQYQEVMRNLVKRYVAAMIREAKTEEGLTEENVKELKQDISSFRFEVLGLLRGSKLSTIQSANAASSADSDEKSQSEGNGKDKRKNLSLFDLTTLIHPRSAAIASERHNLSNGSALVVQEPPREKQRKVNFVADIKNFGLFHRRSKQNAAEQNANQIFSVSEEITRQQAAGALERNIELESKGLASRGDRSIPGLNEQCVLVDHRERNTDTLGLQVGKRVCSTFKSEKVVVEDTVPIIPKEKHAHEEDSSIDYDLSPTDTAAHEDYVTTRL

`Cc1cc(N2CCNCC2)nc2ccccc12` was tested. Which outcome did it give?
The outcome was “inactive”.
